Experimental data taken from PubChem BioAssay (NCI).
“And” between values parts separate entries of the source, which are not always exact repeats. Identical values can stand only once. The panel holds about 79,000 compounds, 15% with a hit somewhere; the sample as a whole holds those more often. The source made the active and inactive calls. Cut-off read from the data, not from the text of the source: active = growth inhibition above about 70%; inactive = the rest. *1 amine or outer side, *2 acyl side, *3 side chain or, on linkers, in order; H or OH if unused. Where a SMILES comes first, the peptide text is derived from it. Bridges are numbered along the chain shown (N, C = ends). Roman numbers before positions name the chains, in order. [ ]: non-standard residue; d: D form. Actinocin(9to1) = Cc1c2oc3c(C)ccc(C(=O)[*:1])c3nc-2c(C(=O)[*:2])c(N)c1=O; NMeY = CN[CH](Cc1ccc(O)cc1)C(=O)O; Sar = CNCC(=O)O

How the values were obtained:
[1] = NCI Yeast Anticancer Drug Screen. Data for the rad50 strain (AID 155);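 note: 0% = growth of vehicle-only cultures of the same strain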; settings: S. cerevisiae rad50 strain growth inhibition; at 50.0 µM; stronger effect = higher value
Summary of the method: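 Cells are treated with compound, grown, and their growth is then scored against vehicle-only cultures of the same repair-deficient yeast strain.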

[2] = NCI Yeast Anticancer Drug Screen. Data for the mec2-1 strain (AID 157); settings: S. cerevisiae mec2-1 strain, at 50.0 µM, stronger effect = higher value
Summary of the method: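 Readout is yeast growth inhibition, normalised to vehicle-treated controls, in the mec2-1 strain exposed to compound.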

[3] = NCI Yeast Anticancer Drug Screen. Data for the sgs1 mgt1 strain (AID 161);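 note: 0% = growth of cultures given vehicle only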; settings: S. cerevisiae sgs1 mgt1 strain, at 50.0 µM, stronger effect = higher value
Summary of the method: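 Yeast cells carrying a defined DNA-repair defect were exposed to test compounds. Growth inhibition was measured relative to vehicle-treated controls.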

[4] = NCI Yeast Anticancer Drug Screen. Data for the cln2 rad14 strain (AID 165);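 note: 0% = growth equal to vehicle treated cultures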; settings: S. cerevisiae cln2 rad14 strain, at 50.0 µM, stronger effect = higher value
Summary of the method: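 Relative to vehicle controls, growth inhibition of compound-treated cln2 rad14 yeast was recorded.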

[5] = NCI Yeast Anticancer Drug Screen. Data for the bub3 strain (AID 167); settings: S. cerevisiae bub3 mutant strain, at 50.0 µM, stronger effect = higher value
Summary of the method: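 Part of a panel of yeast mutants defective in DNA damage repair or cell cycle regulation. Each strain is grown with compound, and inhibition is calculated relative to solvent-treated cultures.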

[6] = NCI Yeast Anticancer Drug Screen. Data for the mlh1 rad18 strain (AID 175); settings: S. cerevisiae mlh1 rad18 strain growth inhibition; at 50.0 µM; stronger effect = higher value
Summary of the method: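 Test agents were incubated with a yeast strain of defined genotype (DNA damage repair defect). Inhibition of growth was derived by comparison with vehicle-exposed cultures.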

Measured: growth inhibition

O=[N+]([O-])c1ccccc1S(=O)(=O)Oc1ccccc1
inactive: [1] 10.1% and 54.7% | [2] 2.5% and -9.2% | [3] 5.45% and 46.3% | [4] -12.9% and 1% | [5] -8.65% and -14.5% | [6] 5.25% and 32.4%

COC1C(OC(C)=O)CC(=O)OC(C)C/C=C/C=C\C(O)C(C)CC(CC=O)C1OC1OC(C)C(OC2CC(C)(O)C(OC(=O)CC(C)C)C(C)O2)C(N(C)C)C1O (centres undefined)
inactive: [1] -0.2% and -2.9% | [2] -10.4% and -25.7% | [3] -22.6% and -34% | [4] -4.95% and 4.75% | [5] -27.1% and -30.9% | [6] -2% and -6.85%

Cc1c2oc3c(C)ccc(C(=O)NC4C(=O)NC(C(C)C)C(=O)N5CCCC5C(=O)N(C)CC(=O)N(C)C(Cc5ccc(O)cc5)C(=O)OC4C)c3nc-2c(C(=O)NC2C(=O)NC(C(C)C)C(=O)N3CCCC3C(=O)N(C)CC(=O)N(C)C(Cc3ccc(O)cc3)C(=O)OC2C)c(N)c1=O (centres undefined) (I: TVP[Sar][NMeY] / II: TVP[Sar][NMeY]; ester I:1-I:C, II:1-II:C; linker I:N-II:N via Actinocin(9to1); configuration not given here)
inactive: [1] -11.3% and -12.8% | [2] 0.3% and 1.3% | [3] -3.65% and -1.8% | [4] 4.7% and 26.5% | [5] -8.7% and 0.35% | [6] -25.1% and -32.2%

[B]C(=O)NC(CC(C)C)C(=O)NC1c2ccsc2C(=O)C1O (centres undefined) (tested in a mixture with another compound)
inactive: [1] 3.05% and 4.2% | [2] 18.6% and 22.4% | [3] 12.1% and 2.9% | [4] 2.9% and 16.6% | [5] 32.3% and 33.1% | [6] -16.1% and -21.4%

O=C1NC(=O)C(CO)(c2ccccc2)N1 (centres undefined)
inactive: [1] 14.2% and 7.65% | [2] 2% and -11.6% | [3] 6% and -1.85% | [4] -18.6% and 46.5% | [5] 0.95% and 10.4% | [6] 7.2% and 21.4%

OCC(O)C1OC(Oc2ccccc2)C(O)C(O)C1O (centres undefined)
inactive: [1] 2.5% and 35.6% | [2] 32.9% and -1.85% | [3] -6.75% and 4.1% | [4] -3% and -28.4% | [5] 31.3% and 7.35% | [6] 24% and 17.4%

CC(OC(=O)c1ccccc1)C(OC(=O)c1ccccc1)C(OC(=O)c1ccccc1)c1cnn(-c2ccccc2)n1 (centres undefined)
inactive: [1] 14.8% and 35.7% | [2] -2.35% and -1.9% | [3] 24.8% and 3.35% | [4] 19.1% and -9.45% | [5] 10.1% and 16.1% | [6] 6.7% and 32%

O=C(CCCC(=O)NO)NO
inactive: [1] 5.4% and 2.75% | [2] -2.25% and 0.6% | [3] -1.3% and -6.9% | [4] -8.15% and -26.6% | [5] -5.05% and -22.9% | [6] 2.65% and -37.4%

O=c1[nH]c(F)nc2c1ncn2C1OC(CO)C(O)C1O (centres undefined)
inactive: [1] -9.5% and -20.3% | [2] -5% and -12.8% | [3] -5.7% and -20.9% | [4] -16.4% and 8.4% | [5] 8.75% and -10.6% | [6] -21.2% and 6%

CCCCCCCCCCCC(=O)Nc1ccccc1
inactive: [1] -22.6% and -29.2% | [2] -4.05% and -16.9% | [3] 1.2% and -18.3% | [4] -31.7% and -71% | [5] 24.8% and -9.7% | [6] 14.4% and -31.1%

O=C(CCc1ccccc1)CCc1ccccc1
inactive: [1] -28.6% and 33.6% | [2] -4.3% and 4.85% | [3] 28.8% and 7.55% | [4] -30.9% and 27.6% | [5] 0.55% and 35.2% | [6] -20.4% and 26.6%

O=c1c(I)c[nH]cc1I
inactive: [1] -12.1% and -3.2% | [2] -15.9% and 14.1% | [3] -24.1% and 4.45% | [4] 3.35% and 22.6% | [5] -9.4% and 15.7% | [6] 22.2% and 14.8%

OC1CC2CCC(C1)S2 (centres undefined)
inactive: [1] -1.3% and 4.3% | [2] -25.3% and -2.75% | [3] -3.7% and 13.3% | [4] 9.85% and 13.3% | [5] 2.5% and 4.4% | [6] -11.6% and -1.55%

O=C(O)C1OC1C(=O)O (centres undefined)
inactive: [1] -24.1% and -0.45% | [2] -30.2% and -4.6% | [3] -23.9% and -5.4% | [4] -39.7% and -23.8% | [5] -21.5% and -5.95% | [6] -10.4% and 13.7%

Cc1cc(=O)[nH]c2ccc(Cc3ccccc3)cc12
inactive: [1] -1.2% and 28.1% | [2] 10.4% and 5.75% | [3] -7.75% and 17.6% | [4] -26.2% and 6% | [5] -4.6% and -2.65% | [6] 16.9% and 21.9%

NC(C(=O)O)C(O)C(=O)O (centres undefined)
inactive: [1] -14% and 2.7% | [2] 5.85% and 8.65% | [3] 2.85% and -6.75% | [4] 10.4% and -5.6% | [5] -5.75% and 4.05% | [6] 0.55% and -7.3%

C1=C(c2cccc3ccccc23)CCCC1
inactive: [1] -2.85% and 18.2% | [2] 7.45% and -4.1% | [3] -12.4% and -5.1% | [4] -0.1% and 8.1% | [5] 2.65% and 11.7% | [6] 6.9% and -9.2%

O=C1C2C3C=CC(C3)C2C(=O)N1O (centres undefined)
inactive: [1] 18.1% and 24.3% | [2] -7.6% and -8.3% | [3] 7.1% and 11.2% | [4] 10% and 10.6% | [5] 25.1% and 3.05% | [6] 11.4% and 18.5%

CCCCCCCCCCSCC(CO)NC(=O)/C=C/c1c(C)[nH]c(=O)[nH]c1=O (centres undefined)
inactive: [1] 1.95% and 30.7% | [2] -13.7% and 15.2% | [3] 2.45% and 2% | [4] -27.2% and 14.8% | [5] -14.4% and -14% | [6] 9.55% and -47.1%
